Here are results for 18 compounds from PubChem BioAssay (NCATS).

Assay [1] deals with Peroxisome proliferator-activated receptor delta (Homo sapiens) (UniProt Q03181). Description: qHTS assay for small molecule agonists of peroxisome proliferator-activated receptor delta signaling (AID 588534).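 Note: 0% = DMSO basal wells and 100% = positive control agonist at 10 µM.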 The method, boiled down:
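Cell-based beta-lactamase reporter assay run in agonist mode: cells seeded and incubated 5 hrs at 37 C, compounds added and incubated 18 hrs at 37 C. CCF4 dye fluorescence read after 2 hrs at RT; EC50 and efficacy from Hill fits.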

The nature of assay [2]: qHTS for Inhibitors of the Functional Ribonucleoprotein Complex (vRNP) of Lassa (LASV) Arenavirus: Viability assay - alamar blue signal for LASV Primary Screen (AID 1347083; calls by dose curve; tested in HEK293 reporter line; note: nearly all actives have a fitted effect of over 80% in size; note: potency is the fitted concentration of half-maximal effect).
The nature of assay [3]: qHTS for Inhibitors of the Functional Ribonucleoprotein Complex (vRNP) of Lymphocytic Choriomeningitis Arenaviruses (LCMV): Viability assay - alamar blue signal for LCMV Primary Screen (AID 1347085; calls by dose curve; tested in HEK293 reporter line; note: nearly all actives have a fitted effect of over 80% in size; note: potency is the fitted concentration of half-maximal effect).
The nature of assay [4]: Cytotoxicity counterscreen for inhibitors of SARS-CoV-2 cell entry (AID 1645845). Note: nearly all actives have a fitted effect of over 50% in size. Note: potency is the fitted concentration of half-maximal effect. Summed up: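 HEK293-ACE2 cells (Expi293F stably expressing human ACE2) seeded overnight, then compound for 1 h plus 48 h at 37C. Viability as ATP content by luminescence; normalized to wells with cells and media-only wells.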
A short description of assay [5]: Primary qHTS to identify inhibitors of SARS-CoV-2 cell entry (AID 1645846). Note: nearly all actives have a fitted effect of over 45% in size. The following applies: activity change, negative = inhibition: at 57.1 µM (top of the series) unless noted. Summed up:
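HEK293 cells stably expressing human ACE2, pre-treated 1 h with compound, then infected with MLV particles pseudotyped with Wuhan-Hu-1 spike (C-terminal 19-aa truncation). Luciferase luminescence after 48 h at 37 °C, normalised to spike PP and bald PP.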

Assay [6] is described as follows: Inducers of the Endoplasmic Reticulum Stress Response (ERSR) in human glioma: Validation (AID 504836; active = well fitted curve in the direction sought with a large enough effect; an effect the other way counts as inactive or inconclusive; note: 0% is about no effect). Summed up:
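Stably transfected U87-MG glioma cells carrying a GRP78-based luciferase sensor; 16 h compound incubation. Luminescence end-point read 10 min after Bright-Glo addition at room temperature.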

Assay [7] is described as follows: Primary qHTS for inhibitors of SARS-S pseudo-typed particle cell entry (AID 1479145). For activity change, negative = inhibition: % is set by controls: 0 for no effect and ±100 for the full control effect. Note: nearly all actives have a fitted effect of over 45% in size.
Assay [8] is described as follows: Primary qHTS for Huh7 cytotoxicity: counterscreen for inhibitors of MERS-S pseudotyped particle cell entry (AID 1479147). As to conditions: outcome: dose series up to 57.1 µM unless noted.
Assay [9] in a line: Primary qHTS for inhibitors of MERS-S pseudo-typed particle cell entry (AID 1479149). For activity change, negative = inhibition: % is set by controls: 0 for no effect and ±100 for the full control effect. Note: nearly all actives have a fitted effect of over 60% in size.
The nature of assay [10]: Primary qHTS for Vero E6 cytotoxicity: counterscreen for inhibitors of SARS-S pseudo-typed particle cell entry (AID 1479150). The following applies: outcome: dose series up to 57.1 µM unless noted.
The nature of assay [11]: Confirmatory qHTS to identify inhibitors of SARS-CoV-2 cell entry (AID 1645844). Note: potency is the fitted concentration of half-maximal effect; nearly all actives have a fitted effect of over 45% in size. Summed up: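 HEK293-ACE2 cells were pretreated 1 h with compound, then infected with MLV-based pseudoparticles bearing C-terminally truncated Wuhan-Hu-1 spike for 48 h at 37C; luciferase luminescence normalized to spike PP and bald PP wells.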
Assay [12] in a line: VSVG counterscreen qHTS to identify inhibitors of SARS-CoV-2 cell entry (AID 1645847). Note: potency is the fitted concentration of half-maximal effect; nearly all actives have a fitted effect of over 65% in size. The method, boiled down:
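HEK293-ACE2 cells (Expi293F, human ACE2) pretreated 1 h with compound, then infected with MLV-based VSV-G pseudotyped particles for 48 h at 37 C; luciferase luminescence normalized to VSV-G PP and bald PP wells.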

Assay [13] can be described thus: Confirmatory qHTS for VERO E6 Cytotoxicity Assay: Counterscreen for SARS-CoV-2 CPE Assay (AID 1508605). Note: % is set by controls: 0 for no effect and ±100 for the full control effect; nearly all actives have a fitted effect of over 60% in size.
The target of assay [14] is Alpha-galactosidase (Coffea arabica) (UniProt Q42656). The assay is described as follows: Counterscreen for Glucocerebrosidase Inhibitors: qHTS Assay for Coffee Bean alpha-Galactosidase at pH 4.5 (AID 957; active = well fitted curve in the direction sought with a large enough effect; an effect the other way counts as inactive or inconclusive;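 note: plate controls were enzyme alone for no effect and no enzyme for full effect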). Summed up: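 Green coffee bean enzyme (2 nM final) was incubated with compounds (0.7 nM to 77 uM) and 4-methylumbelliferyl alpha-D-galactopyranoside (80 uM final) in 50 mM citric acid, 0.005% Tween-20, pH 4.5, 20 min at room temperature; AC50 from Hill fits.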
Chain of Alpha-galactosidase (Coffea arabica) (Q42656 whole entry, looked up): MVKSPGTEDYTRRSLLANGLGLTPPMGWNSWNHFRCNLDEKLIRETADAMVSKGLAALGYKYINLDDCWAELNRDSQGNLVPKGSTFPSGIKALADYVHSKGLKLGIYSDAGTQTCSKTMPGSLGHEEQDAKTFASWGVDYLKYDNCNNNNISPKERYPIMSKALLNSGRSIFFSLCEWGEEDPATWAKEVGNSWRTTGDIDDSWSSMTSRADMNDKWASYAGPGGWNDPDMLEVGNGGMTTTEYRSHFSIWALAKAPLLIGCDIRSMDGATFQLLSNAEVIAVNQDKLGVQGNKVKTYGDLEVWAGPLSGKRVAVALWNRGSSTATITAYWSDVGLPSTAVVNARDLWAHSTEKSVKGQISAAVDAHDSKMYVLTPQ

Assay [15] has the same target. The assay is described as follows: Counterscreen for Glucocerebrosidase Inhibitors: qHTS Assay for Coffee Bean alpha-Galactosidase at pH 5.9 (AID 998; active = well fitted curve in the direction sought with a large enough effect; an effect the other way counts as inactive or inconclusive;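 note: plate controls were uninhibited enzyme for no effect and no-enzyme basal signal for full effect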). Summed up: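 Green coffee bean enzyme (2 nM) with 4-methylumbelliferyl alpha-D-galactopyranoside (80 uM) in 50 mM citric acid, 0.005% Tween-20, pH 5.9, 20 min at room temperature; compounds 0.7 nM–77 uM. Stopped at pH 10, fluorescence Ex365/Em440; Hill-fit AC50.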

Assay [16] in a line: Validation screen for inhibitors of Lassa infection (AID 463096). Note: % is set by controls: 0 for no effect and ±100 for the full control effect.
A short description of assay [17]: qHTS for differential inhibitors of proliferation of Plasmodium falciparum line 3D7 (AID 1876; active = well fitted curve in the direction sought with a large enough effect; an effect the other way counts as inactive or inconclusive; note: potency is the fitted concentration of half-maximal effect).
A short description of assay [18]: Nrf2 qHTS screen for inhibitors: Validation (AID 493153; active = well fitted inhibition curve with a large enough effect in the main read-out, with a control signal flat, not every such curve was filed as active; for activity change, negative = inhibition: % of control where 0% means no effect). As to conditions: Potency: luciferase luminescence; viability change: measured here: cytotoxicity max response. Summed up:
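A549 cells carrying an ARE-driven firefly luciferase reporter, in 5% FBS OPTI-MEM, were treated with compounds in concentration-response for 18-24 h at 37°C. Viability was read by CellTiter-Fluor fluorescence, then Nrf2 activity by luciferase luminescence.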

Assay [19] in a line: qHTS for Inhibitors of ATXN expression: Validation (AID 588378; active = well fitted curve in the direction sought with a large enough effect; an effect the other way counts as inactive or inconclusive; note: % is set by controls: 0 for no effect and ±100 for the full control effect; nearly all actives have a fitted effect of over 75% in size). Summed up: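 HEK293 cells carrying ATXN2-firefly luciferase reporter, treated with compound 24 h at 37 °C. Viability read first by CellTiter-Fluor (405/525 nm), then reporter expression by Bright-Glo luminescence; controls were a known ATXN2 expression inhibitor and a luciferase inhibitor.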
Assay [20] is described as follows: qHTS assay for small molecule activators of the p53 signaling pathway (AID 651743; active = well fitted activation curve with a large enough effect in the signal ratio, not every such curve was filed as active; the % refers to the signal ratio; note: potency is the fitted concentration of half-maximal effect). The following applies: HCT-116 p53RE-bla, beta-lactamase FRET ratio, 16 h; activation: stronger effect = higher value. The method, boiled down:
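HCT-116 p53RE-bla, 4,000 cells/well; 5 h settle; cpd/DMSO 16 h, 37 C; LiveBLAzer B/G 2 h RT; fluorescence intensity.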

Assay [21] in a line: qHTS assay to identify small molecules that stimulate interleukin-8 (IL-8) secretion (AID 651758; active = well fitted activation curve with a large enough effect in the signal ratio; the % refers to the signal ratio; note: potency is the fitted concentration of half-maximal effect). The method, boiled down: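 THP-1 cells (2000/well) exposed to compound 16 h at 37 C; secreted IL-8 then detected by HTRF with cryptate- and XL665-labelled anti-IL-8 antibody pair after 1-3 h at room temperature.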
For assay [22], the target named is Arylsulfatase A (Homo sapiens) (UniProt P15289). The assay is described as follows: qHTS screen for enhancers of Arylsulfatase A (ASA1): LOPAC Validation Assay (AID 720538; active = well fitted curve in the direction sought with a large enough effect; an effect the other way counts as inactive or inconclusive; note: 0% is about no effect). The method, boiled down:
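SV40-transformed fibroblasts from an MLD patient (ASA-I179S) were treated with compound for 48 h at 37 C. They were then lysed with 0.5 mM pNCS substrate (final) for 14 h at room temperature and stopped with NaOH; signal read by fluorescence (Ex 525/Em 598 nm), with increase denoting enhanced activity.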

Results filed as inconclusive are left out. The source made the active and inactive calls. Unless noted, calls come from the whole dose curve.

Chain of Peroxisome proliferator-activated receptor delta (Homo sapiens) (Q03181 whole entry, looked up): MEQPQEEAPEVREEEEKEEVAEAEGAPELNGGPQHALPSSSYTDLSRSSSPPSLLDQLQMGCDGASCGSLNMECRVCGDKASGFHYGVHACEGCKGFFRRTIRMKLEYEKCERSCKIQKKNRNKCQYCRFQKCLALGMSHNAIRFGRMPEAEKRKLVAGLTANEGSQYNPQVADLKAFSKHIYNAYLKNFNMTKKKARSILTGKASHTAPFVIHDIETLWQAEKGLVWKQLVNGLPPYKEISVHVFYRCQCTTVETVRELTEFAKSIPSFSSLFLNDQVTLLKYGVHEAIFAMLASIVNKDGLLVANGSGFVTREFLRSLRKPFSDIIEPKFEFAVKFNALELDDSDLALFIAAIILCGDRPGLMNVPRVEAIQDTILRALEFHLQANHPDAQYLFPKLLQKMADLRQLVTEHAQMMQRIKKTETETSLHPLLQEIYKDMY
Chain of Arylsulfatase A (Homo sapiens) (P15289 whole entry, looked up): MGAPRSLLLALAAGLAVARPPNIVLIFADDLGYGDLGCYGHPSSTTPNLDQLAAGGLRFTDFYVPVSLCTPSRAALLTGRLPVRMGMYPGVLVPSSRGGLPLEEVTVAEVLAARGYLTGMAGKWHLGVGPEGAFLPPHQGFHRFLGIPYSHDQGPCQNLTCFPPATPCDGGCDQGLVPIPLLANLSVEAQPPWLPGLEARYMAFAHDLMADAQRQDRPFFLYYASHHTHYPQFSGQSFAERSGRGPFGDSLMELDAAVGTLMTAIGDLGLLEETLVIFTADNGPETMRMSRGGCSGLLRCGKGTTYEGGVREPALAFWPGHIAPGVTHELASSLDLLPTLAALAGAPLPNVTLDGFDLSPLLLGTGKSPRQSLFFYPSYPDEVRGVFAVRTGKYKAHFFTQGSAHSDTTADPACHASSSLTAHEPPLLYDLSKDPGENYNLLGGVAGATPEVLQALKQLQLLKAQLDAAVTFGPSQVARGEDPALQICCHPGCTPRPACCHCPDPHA

Take `NC(N)=NC(N)=NCCc1ccccc1`: the Potency result in [1], in [2], in assay [3] and in assay [4] was “inactive” throughout. In addition, the activity change, negative = inhibition in assay [5] was -16.7%.
On to `CC(C)NC[C@H](O)COc1cccc2ccccc12`, for which the result in assay [6] was inactive. The Potency result in assay [2] and in assay [3] was “inactive” each time.
With `CN(C)c1ccc(C(=O)NCCCCCCC(=O)NO)cc1`, the Potency in assay [2] was 4.85 µM (active); in [3], 1.53 µM (active). Further, the Potency result in [5] is “inactive”.
Consider `CC(=O)OCC(=O)[C@@]12OC(C)(C)O[C@@H]1C[C@H]1[C@@H]3C[C@H](F)C4=CC(=O)C=C[C@]4(C)[C@@]3(F)[C@@H](O)C[C@@]12C`, for which the Potency entry in [2], in [3], in assay [7], in assay [9], in assay [4] and in [5] was “inactive” each time. Moreover, the outcome in assay [8] and in [10] was inactive.
As to `COc1ccc(-c2nc(N3CCOCC3)c3sc(CN(C)c4ncc(C(=O)NO)cn4)cc3n2)cn1`, the figures for the Potency in assay [2] and in assay [3] were 0.193 µM (active) and 0.122 µM (active), respectively. For the same compound, the Potency entry in assay [5] was “inactive”.
Turning to `CC[n+]1c(/C=C/C=C2/N(C)c3ccccc3C2(C)C)sc2ccccc21`, the compound was classed as inactive in [6]. Further, the Potency was 1.58 µM (active) in [2] and 0.708 µM (active) in assay [3].
For the compound `CC[C@]1(O)C[C@H]2CN(CCC3=c4ccccc4=N[C]3[C@@](C(=O)OC)(c3cc4c(cc3OC)N(C)[C@H]3[C@@](O)(C(N)=O)[C@H](O)[C@]5(CC)C=CCN6CC[C@]43[C@@H]65)C2)C1`, the Potency in [2] is 0.0385 µM (active); in assay [3], 0.0109 µM (active); in assay [11] it was 0.0764 µM (active); in [12], 0.0304 µM (active). The Potency result in assay [7], in assay [9] and in assay [4] was “inactive” throughout. Further, the result in assay [8] and in [10] was inactive.
Regarding `O=C(N[C@@H](c1ccccc1)[C@@H]1CCCCN1)c1cccc(C(F)(F)F)c1Cl`, the Potency in assay [2] is 0.0243 µM (active); in assay [3] it was 0.0086 µM (active). Further, the Potency result in [13] and in assay [4] was “inactive” in each case.
Take `CN[C@@H](C)C(=O)N[C@H]1CN(C(=O)CC(C)C)CC[C@H]2CC[C@@H](C(=O)NC(c3ccccc3)c3ccccc3)N2C1=O`: the Potency is 3.43 µM (active) in assay [2] and 12.2 µM (active) in [3]. In assay [4], the Potency entry was “inactive”. Moreover, the activity change, negative = inhibition in [5] amounted to 1.03%.
With `CC(C)NC[C@@H](O)COc1cccc2ccccc12`, the compound was classed as inactive in [14], in assay [15], in [8] and in [10]. Also, the Potency result in assay [16], in assay [2], in [3] and in assay [4] was “inactive” in each case. Besides, the activity change, negative = inhibition in assay [5] is -4.9%.
On to `CNC(=O)c1ccccc1Nc1nc(Nc2ccc(N3CCOCC3)cc2OC)ncc1Cl`, for which the Potency in assay [2] was 4.85 µM (active); in [3] it was 2.73 µM (active). Also, in [4], the Potency result was “inactive”.
In the case of `Cc1c(C(N)=O)cc([N+](=O)[O-])cc1[N+](=O)[O-]`, the Potency result in [2], in assay [3], in assay [7], in assay [9], in assay [4] and in assay [5] was “inactive” in each case. The call in assay [8] and in [10] was inactive.
In the case of `C[C@@]1(C(=O)Nc2ccc(F)nc2)CCCN1c1nc(Nc2cc(C3CC3)[nH]n2)c2cccn2n1`, the Potency in [2] was 6.11 µM (active); in [3] it was 1.37 µM (active); in assay [12], 2.71 µM (active). Further, the Potency result in [4] is “inactive”.
For the compound `CCN1CCCC1=O`, the Potency result in assay [2], in assay [3], in [7], in assay [9], in assay [4] and in assay [5] was “inactive” each time. In addition, the compound was called inactive in [8] and in assay [10].
`O=C(Nc1cn[nH]c1-c1nc2ccc(CN3CCOCC3)cc2[nH]1)NC1CC1`: the results for the Potency in assay [2], in assay [3] and in assay [4] were 7.69 µM (active), 1.93 µM (active) and 15.8 µM (active), respectively. The activity change, negative = inhibition in [5] is -95.5%.
For `COc1cc2ncnc(Nc3cc(Br)c(O)c(Br)c3)c2cc1OC` the same measures were 0.611 µM (active), 0.0544 µM (active), “inactive” and -28.4%.
On the same counts, the results for `Cc1cc(C(=O)NOCCO)c(Nc2ccc(I)cc2F)n(C)c1=O` are 6.85 µM (active), 0.863 µM (active), “inactive” and -17.4%.
As to `NC(=O)c1ncn([C@@H]2O[C@H](CO)[C@@H](O)[C@H]2O)n1`, the call in [14], in assay [15], in assay [6], in [8] and in assay [10] was inactive. Moreover, the figures for the Potency in assay [17], in assay [20] and in assay [21] were 8.91 µM (active), 31.6 µM (active) and 66.8 µM (active), respectively. Moreover, the Potency result in assay [16], in [18], in assay [19], in assay [1], in assay [22] and in assay [2] was “inactive” throughout. Also, the Potency result in assay [3], in assay [7], in [9] and in assay [4] was “inactive” each time. The compound further registered a viability change in assay [18] of 7.17%. The activity change, negative = inhibition in assay [5] is -11.7%.
